# Results filed as inconclusive are left out. Calls of active or inactive are those of the source. The calls were made as follows, unless noted: active = hit-call score of the fitted dose curve at least 0.9, where 1 is the maximum; inactive = score below 0.9.
# Key:
# [1] = ATG_PBREM_CIS: Attagene CIS-FACTORIAL HepG2 Assay for human Phenobarbital-responsive Enhancer Module (PBREM) (AID 2282955); settings: HepG2 PBREM cis-reporter, Attagene multiplexed transcription; actives raise or lower the signal
# Summary of the method: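 Reporter mRNA read by RT-PCR, 6-FAM primer extension, HpaI digestion and capillary electrophoresis. Transfected HepG2 cells, 24 h compound exposure. Gain or loss of signal fitted bidirectionally relative to DMSO baseline.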
# [2] = ATG_PXRE_CIS: Attagene CIS-FACTORIAL HepG2 Assay for human Pregnane X Receptor Element (PXRE) (AID 2282957); settings: HepG2 Attagene CIS-FACTORIAL PXRE reporter, mRNA; actives raise or lower the signal
# Summary of the method: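 HepG2 cells transiently transfected with cis-element-driven multiplexed reporter units; after 24 h chemical exposure, reporter mRNA measured by RT-PCR, 6-FAM labelling, HpaI digestion and capillary electrophoresis. Bidirectional fitting relative to DMSO.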
# [3] = ATG_PPRE_CIS: Attagene CIS-FACTORIAL HepG2 Assay for human Peroxisome Proliferator-activated Response Element (PPRE) (AID 2282958); settings: HepG2 PPRE cis-element reporter, Attagene transcription factor profiling; actives raise or lower the signal
# Summary of the method: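 Read-out: fluorescent reporter mRNA fragments resolved by capillary electrophoresis after RT-PCR. HepG2 cells carried transiently transfected PPRE-driven cis reporter constructs and were dosed for 24 h; gain or loss of signal fitted relative to DMSO.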
# [4] = ATG_RORE_CIS: Attagene CIS-FACTORIAL HepG2 Assay for human RAR-related Orphan Receptor Element (RORE) (AID 2282959); settings: HepG2 Attagene cis-factorial RORE reporter, mRNA; actives raise or lower the signal
# Summary of the method: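 Readout: fluorescent reporter mRNA by RT-PCR plus capillary electrophoresis, 24 h after dosing transfected HepG2 cells. Endogenous transcription factor activity on a cis promoter element is measured. Gain or loss of signal fitted against DMSO.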
# [5] = ATG_Sox_CIS: Attagene CIS-FACTORIAL HepG2 Assay for human SRY-box transcription factor (SOX) (AID 2282960); settings: HepG2 Attagene cis-factorial SOX reporter, mRNA; actives raise or lower the signal
# Summary of the method: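 Read-out: fluorescent RT-PCR products of SOX1-linked reporter transcripts resolved by capillary electrophoresis, fitted bidirectionally against DMSO. Transiently transfected HepG2 cells, 24 h after chemical exposure, endogenous transcription factor activity.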
# [6] = target: Transcription factor Sp1 (Homo sapiens) (UniProt P08047); test: ATG_Sp1_CIS: Attagene CIS-FACTORIAL HepG2 Assay for human Specificity Protein 1 (Sp1) (AID 2282961); settings: HepG2 Sp1 cis-reporter transcription, actives raise or lower the signal
# Summary of the method: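 Read-out: fluorescence of 6-FAM-labeled, HpaI-digested RT-PCR products separated by capillary electrophoresis. HepG2 cells carried transfected cis-element reporter units and were exposed to chemicals for 24 h; gain or loss of signal fitted relative to DMSO.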
# [7] = ATG_SREBP_CIS: Attagene CIS-FACTORIAL HepG2 Assay for human Sterol Regulatory Element Binding (SREBP) (AID 2282962); settings: HepG2 Attagene cis-factorial SREBP reporter, mRNA; actives raise or lower the signal
# Summary of the method: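 HepG2 cells transiently transfected with multiplexed cis-promoter reporter units sensing endogenous transcription factors; reporter mRNA measured 24 h after dosing by RT-PCR, 6-FAM labeling, HpaI digestion and capillary electrophoresis. Bidirectional fit versus DMSO.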
# [8] = target: Signal transducer and activator of transcription 3 (Homo sapiens) (UniProt P40763); test: ATG_STAT3_CIS: Attagene CIS-FACTORIAL HepG2 Assay for human Signal Transducer and Activator of Transcription 3 (STAT3) (AID 2282963); settings: HepG2, Attagene cis-factorial STAT3 reporter transcription; actives raise or lower the signal
# Summary of the method: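 Transcript-level reporter assay. HepG2 transient MRTU transfection, 24 h exposure, fluorescence detection after RT-PCR and CE; DMSO baseline.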
# [9] = ATG_TA_CIS: Attagene CIS-FACTORIAL HepG2 Assay for human TA Basal Promoter (AID 2282964); settings: HepG2 Attagene CIS-factorial TA basal promoter reporter; actives raise or lower the signal
# Summary of the method: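 Background-control readout: TA basal promoter reporter mRNA, fitted in both directions relative to DMSO. Measured by RT-PCR and capillary electrophoresis 24 hours after treating HepG2 human liver cells transiently carrying multiplexed cis-regulated reporter constructs.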
# [10] = ATG_TCF_b_cat_CIS: Attagene CIS-FACTORIAL HepG2 Assay for human T-Cell-Factor with beta-catenin (TCF/b-cat) (AID 2282965); settings: HepG2 TCF/beta-catenin cis-reporter transcription, actives raise or lower the signal
# Summary of the method: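 Using capillary electrophoresis as the read-out, labelled reporter cDNA fragments from transiently transfected HepG2 were sized and quantified. Exposure lasted 24 hours; activity in either direction was referenced to DMSO.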
# [11] = ATG_TAL_CIS: Attagene CIS-FACTORIAL HepG2 Assay for human TAL Basal Promoter (AID 2282966); settings: HepG2 Attagene cis-factorial TAL promoter reporter; actives raise or lower the signal;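 also: background control endpoint measuring basal TAL promoter reporter mRNA not a specific factor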
# Summary of the method: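 HepG2 cells transiently transfected with multiplexed cis-promoter reporter units, dosed 24 h. Reporter mRNA quantified by RT-PCR, 6-FAM labelling, HpaI digestion and capillary electrophoresis; TAL basal promoter serves as background control, fitted bidirectionally versus DMSO.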
# [12] = ATG_TGFb_CIS: Attagene CIS-FACTORIAL HepG2 Assay for human Transforming Growth Factor (TGF) (AID 2282967); settings: HepG2 Attagene CIS TGFb reporter, mRNA transcription; actives raise or lower the signal
# Summary of the method: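 Endogenous TGFB1-linked transcription factor activity read as reporter mRNA via RT-PCR and capillary electrophoresis, 24 h after dosing transiently transfected HepG2 cells. Gain or loss of signal fitted relative to DMSO.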
# [13] = ATG_VDRE_CIS: Attagene CIS-FACTORIAL HepG2 Assay for human Vitamin D Receptor Element (VDRE) (AID 2282968); settings: HepG2 VDRE cis-reporter transcription, actives raise or lower the signal
# Summary of the method: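 RT-PCR/CE readout of reporter mRNA; HepG2, transient transfection, 24 h dosing; DMSO baseline; bidirectional analysis.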
# [14] = target: X-box-binding protein 1 (Homo sapiens) (UniProt P17861); test: ATG_Xbp1_CIS: Attagene CIS-FACTORIAL HepG2 Assay for human X-box Binding Protein 1 (XBP1) (AID 2282972); settings: HepG2 XBP1 cis-element reporter, Attagene multiplex; actives raise or lower the signal
# Summary of the method: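 HepG2 cells transiently transfected with multiple cis-element reporter units report endogenous TF activity; 24 h exposure, then reporter mRNA measured by RT-PCR, 6-FAM labelling, HpaI digestion and capillary electrophoresis. Bidirectional fitting versus DMSO.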
# [15] = ATG_GAL4_TRANS: Attagene TRANS-FACTORIAL HepG2 Assay for GAL4 (Internal Marker) (AID 2282976; active = hit-call score of the fitted dose curve at least 0.9, where 1 is the maximum); settings: HepG2 Attagene TRANS GAL4 internal marker reporter
# Summary of the method: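 Background-control readout: GAL4-UAS reporter transcript in transiently transfected HepG2 cells after 24 h compound exposure. Measured by RT-PCR, 6-FAM primer extension, HpaI digest and capillary electrophoresis; gain-of-signal fit versus DMSO.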
# [16] = target: Paired box protein Pax-6 (Homo sapiens) (UniProt P26367); test: ATG_Pax6_CIS: Attagene CIS-FACTORIAL HepG2 Assay for human Paired Box 6 (PAX6) (AID 2282956); settings: HepG2 CIS-FACTORIAL PAX6 reporter transcription, RNA readout; actives raise or lower the signal
# Summary of the method: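 HepG2 cells transiently transfected with cis-promoter-driven multiplexed reporter units sensing endogenous transcription factor activity; 24 h chemical exposure. Reporter mRNA quantified by RT-PCR, 6-FAM labelling, HpaI digestion and capillary electrophoresis; bidirectional fit versus DMSO baseline.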
# [17] = target: Estrogen receptor (Homo sapiens) (UniProt P03372); test: ATG_ERa_TRANS: Attagene TRANS-FACTORIAL HepG2 Assay for human Estrogen Receptor alpha (ERa) (AID 2282970; active = hit-call score of the fitted dose curve at least 0.9, where 1 is the maximum); settings: HepG2 Attagene TRANS ERa GAL4 reporter, mRNA
# Summary of the method: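 HepG2 cells transiently transfected with multiplexed GAL4-UAS reporter units read out chimeric NR-Gal4 activity. After 24 h compound exposure, reporter mRNA was quantified by RT-PCR, 6-FAM labeling, HpaI digestion and capillary electrophoresis, relative to DMSO.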
# [18] = ATG_M_19_TRANS: Attagene TRANS-FACTORIAL HepG2 Assay for M19 Transcription Factor (Internal Marker) (AID 2282974; active = hit-call score of the fitted dose curve at least 0.9, where 1 is the maximum); settings: HepG2 Attagene TRANS-FACTORIAL M19 internal marker reporter
# Summary of the method: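 24 h chemical exposure of transiently transfected HepG2 (MRTU library). RNA → oligo(dT) RT → PCR → 6-FAM labelling → HpaI cut → CE fluorescence. Positive-direction fit vs DMSO baseline; background internal-marker readout.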
# [19] = target: Nuclear receptor subfamily 1 group I member 3 (Homo sapiens) (UniProt Q14994); test: ATG_CAR_TRANS: Attagene TRANS-FACTORIAL HepG2 Assay for human Constitutive Androstane Receptor (CAR) (AID 2282969; active = hit-call score of the fitted dose curve at least 0.9, where 1 is the maximum;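 also: activators raise reporter mRNA above DMSO so AC50 marks induction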); settings: HepG2 Attagene TRANS-FACTORIAL CAR reporter
# Summary of the method: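 HepG2 cells transiently transfected with multiplexed GAL4-UAS reporter units expressing chimeric NR-Gal4 proteins; compound exposure 24 h. Reporter mRNA measured by RT-PCR, 6-FAM labelling, HpaI digestion and capillary electrophoresis; gain-of-signal fitted against DMSO baseline.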
# Signal transducer and activator of transcription 3 (Homo sapiens), sequence (P40763 whole entry, looked up): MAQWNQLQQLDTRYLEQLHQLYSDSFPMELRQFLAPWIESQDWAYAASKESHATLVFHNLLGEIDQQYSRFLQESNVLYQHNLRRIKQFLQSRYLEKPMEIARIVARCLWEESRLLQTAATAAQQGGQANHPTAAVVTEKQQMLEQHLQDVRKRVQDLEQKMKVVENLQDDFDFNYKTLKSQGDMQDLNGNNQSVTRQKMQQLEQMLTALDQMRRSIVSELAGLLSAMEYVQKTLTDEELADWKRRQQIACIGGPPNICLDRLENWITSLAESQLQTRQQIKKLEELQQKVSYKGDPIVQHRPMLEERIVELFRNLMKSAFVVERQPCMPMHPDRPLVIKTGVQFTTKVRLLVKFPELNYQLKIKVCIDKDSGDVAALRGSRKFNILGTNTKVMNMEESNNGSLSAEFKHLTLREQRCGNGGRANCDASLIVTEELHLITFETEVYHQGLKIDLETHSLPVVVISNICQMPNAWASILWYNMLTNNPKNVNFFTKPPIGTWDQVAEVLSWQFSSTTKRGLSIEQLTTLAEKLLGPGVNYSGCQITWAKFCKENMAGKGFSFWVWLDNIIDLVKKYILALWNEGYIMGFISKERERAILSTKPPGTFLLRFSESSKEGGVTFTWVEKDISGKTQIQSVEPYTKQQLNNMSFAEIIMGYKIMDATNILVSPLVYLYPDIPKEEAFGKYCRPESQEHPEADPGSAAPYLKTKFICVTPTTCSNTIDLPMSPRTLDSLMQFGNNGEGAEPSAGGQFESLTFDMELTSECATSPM
# X-box-binding protein 1 (Homo sapiens), sequence (P17861 whole entry, looked up): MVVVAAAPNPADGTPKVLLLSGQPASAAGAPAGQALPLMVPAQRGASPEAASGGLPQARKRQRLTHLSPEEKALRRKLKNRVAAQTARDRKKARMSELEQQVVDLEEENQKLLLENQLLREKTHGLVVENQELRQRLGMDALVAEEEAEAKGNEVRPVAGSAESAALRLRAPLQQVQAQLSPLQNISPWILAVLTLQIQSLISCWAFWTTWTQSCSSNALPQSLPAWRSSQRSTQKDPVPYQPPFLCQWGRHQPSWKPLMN
# Transcription factor Sp1 (Homo sapiens), sequence (P08047 whole entry, looked up): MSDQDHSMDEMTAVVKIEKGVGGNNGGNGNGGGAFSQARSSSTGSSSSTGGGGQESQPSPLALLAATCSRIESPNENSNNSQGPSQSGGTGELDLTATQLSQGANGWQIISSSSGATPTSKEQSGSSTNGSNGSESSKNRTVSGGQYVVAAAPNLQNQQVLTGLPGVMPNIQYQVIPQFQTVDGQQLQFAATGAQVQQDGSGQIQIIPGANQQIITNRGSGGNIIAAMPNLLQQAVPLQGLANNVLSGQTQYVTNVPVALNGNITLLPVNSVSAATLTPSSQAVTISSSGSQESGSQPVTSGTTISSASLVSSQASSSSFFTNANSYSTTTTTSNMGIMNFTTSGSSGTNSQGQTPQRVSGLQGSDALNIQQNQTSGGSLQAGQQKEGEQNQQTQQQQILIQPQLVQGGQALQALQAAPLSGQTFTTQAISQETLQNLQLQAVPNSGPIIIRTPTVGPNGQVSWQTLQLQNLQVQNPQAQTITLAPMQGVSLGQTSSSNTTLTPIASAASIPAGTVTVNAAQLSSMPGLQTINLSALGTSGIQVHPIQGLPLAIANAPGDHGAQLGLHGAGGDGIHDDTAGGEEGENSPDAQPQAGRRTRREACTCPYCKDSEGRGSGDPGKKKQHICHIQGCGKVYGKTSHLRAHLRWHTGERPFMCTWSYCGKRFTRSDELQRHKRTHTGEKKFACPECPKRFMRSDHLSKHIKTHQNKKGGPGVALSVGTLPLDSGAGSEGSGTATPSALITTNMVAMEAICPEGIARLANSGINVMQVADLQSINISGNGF
# Estrogen receptor (Homo sapiens), sequence (P03372 whole entry, looked up, the tested form may be a part): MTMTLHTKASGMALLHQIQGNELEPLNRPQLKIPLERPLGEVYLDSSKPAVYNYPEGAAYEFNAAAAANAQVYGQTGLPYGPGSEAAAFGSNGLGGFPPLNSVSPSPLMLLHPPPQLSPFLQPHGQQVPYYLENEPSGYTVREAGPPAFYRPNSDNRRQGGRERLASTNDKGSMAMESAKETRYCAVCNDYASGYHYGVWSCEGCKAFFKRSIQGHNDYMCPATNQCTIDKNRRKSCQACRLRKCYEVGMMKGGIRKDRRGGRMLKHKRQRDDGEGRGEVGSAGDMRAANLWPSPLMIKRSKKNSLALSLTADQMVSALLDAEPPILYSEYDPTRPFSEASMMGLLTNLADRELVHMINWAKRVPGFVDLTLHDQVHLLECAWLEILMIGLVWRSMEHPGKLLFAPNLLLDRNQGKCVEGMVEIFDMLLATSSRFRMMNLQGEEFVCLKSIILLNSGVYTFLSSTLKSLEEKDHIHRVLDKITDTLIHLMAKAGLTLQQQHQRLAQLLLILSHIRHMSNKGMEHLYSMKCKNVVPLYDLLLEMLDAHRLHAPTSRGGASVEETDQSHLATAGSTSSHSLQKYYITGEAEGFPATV
# Paired box protein Pax-6 (Homo sapiens), sequence (P26367 whole entry, looked up): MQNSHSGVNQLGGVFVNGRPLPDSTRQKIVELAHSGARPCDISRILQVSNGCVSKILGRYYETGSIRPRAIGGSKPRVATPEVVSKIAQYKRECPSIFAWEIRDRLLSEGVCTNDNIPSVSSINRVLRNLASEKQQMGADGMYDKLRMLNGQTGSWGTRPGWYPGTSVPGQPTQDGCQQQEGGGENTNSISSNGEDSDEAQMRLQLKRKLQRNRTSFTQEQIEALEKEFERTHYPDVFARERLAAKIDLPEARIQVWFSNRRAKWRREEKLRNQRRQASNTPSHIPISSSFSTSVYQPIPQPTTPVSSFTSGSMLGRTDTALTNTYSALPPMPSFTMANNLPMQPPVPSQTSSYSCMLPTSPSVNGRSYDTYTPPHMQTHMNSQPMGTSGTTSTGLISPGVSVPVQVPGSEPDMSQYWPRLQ
# Nuclear receptor subfamily 1 group I member 3 (Homo sapiens), sequence (Q14994 whole entry, looked up, the tested form may be a part): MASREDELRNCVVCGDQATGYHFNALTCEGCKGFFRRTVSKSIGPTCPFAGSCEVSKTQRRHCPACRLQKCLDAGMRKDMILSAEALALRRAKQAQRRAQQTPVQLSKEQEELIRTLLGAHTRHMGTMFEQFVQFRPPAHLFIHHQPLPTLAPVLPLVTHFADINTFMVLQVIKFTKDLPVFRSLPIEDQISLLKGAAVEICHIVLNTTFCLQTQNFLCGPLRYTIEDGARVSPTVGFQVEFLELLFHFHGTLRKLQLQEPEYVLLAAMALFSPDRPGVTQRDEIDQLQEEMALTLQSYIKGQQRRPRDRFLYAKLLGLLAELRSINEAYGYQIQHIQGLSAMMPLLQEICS
compound,measurement,setting,value
CC1(C)CC(O)CC(C)(C)N1[O],outcome,[1],inactive
same,outcome,[2],inactive
same,outcome,[3],inactive
same,outcome,[4],inactive
same,outcome,[5],inactive
same,outcome,[6],inactive
same,outcome,[7],inactive
same,outcome,[8],inactive
same,outcome,[9],inactive
same,outcome,[10],inactive
same,outcome,[11],inactive
same,outcome,[12],inactive
same,outcome,[13],inactive
same,outcome,[14],inactive
same,outcome,[15],inactive
C=C[C@@]1(C)CC(=O)[C@]2(O)[C@@]3(C)[C@@H](O)CCC(C)(C)[C@@H]3[C@H](O)[C@H](OC(C)=O)[C@@]2(C)O1,outcome,[16],inactive
same,AC50,[2],0.433 µM (active)
same,outcome,[3],inactive
same,outcome,[4],inactive
same,outcome,[5],inactive
same,outcome,[6],inactive
same,outcome,[7],inactive
same,outcome,[8],inactive
same,outcome,[9],inactive
same,outcome,[10],inactive
same,outcome,[11],inactive
same,outcome,[12],inactive
same,AC50,[13],2.1 µM (active)
same,outcome,[14],inactive
Clc1cc(Cl)c(Cl)c(Cl)c1Cl,AC50,[1],66.2 µM (active)
same,AC50,[2],27.6 µM (active)
same,outcome,[4],inactive
same,outcome,[5],inactive
same,outcome,[6],inactive
same,outcome,[7],inactive
same,outcome,[8],inactive
same,outcome,[9],inactive
same,outcome,[10],inactive
same,outcome,[11],inactive
same,AC50,[12],100 µM (active)
same,AC50,[17],27 µM (active)
same,outcome,[14],inactive
same,outcome,[18],inactive
same,outcome,[15],inactive
Cn1cccc1,outcome,[16],inactive
same,outcome,[2],inactive
same,outcome,[3],inactive
same,outcome,[4],inactive
same,outcome,[5],inactive
same,AC50,[6],25.7 µM (active)
same,outcome,[7],inactive
same,outcome,[8],inactive
same,outcome,[9],inactive
same,outcome,[10],inactive
same,outcome,[11],inactive
same,outcome,[12],inactive
same,outcome,[13],inactive
same,outcome,[17],inactive
same,outcome,[14],inactive
same,outcome,[18],inactive
CC(=O)c1ccc(S(=O)(=O)NC(=O)NC2CCCCC2)cc1,outcome,[16],inactive
same,AC50,[2],100 µM (active)
same,outcome,[3],inactive
same,outcome,[4],inactive
same,outcome,[5],inactive
same,outcome,[6],inactive
same,outcome,[7],inactive
same,outcome,[8],inactive
same,outcome,[9],inactive
same,outcome,[10],inactive
same,outcome,[11],inactive
same,outcome,[12],inactive
same,outcome,[13],inactive
same,outcome,[14],inactive
Cc1cc(C)c(C=O)c(C)c1,outcome,[16],inactive
same,AC50,[2],1.61 µM (active)
same,outcome,[3],inactive
same,outcome,[4],inactive
same,outcome,[5],inactive
same,outcome,[6],inactive
same,outcome,[7],inactive
same,outcome,[8],inactive
same,outcome,[9],inactive
same,outcome,[10],inactive
same,outcome,[11],inactive
same,outcome,[12],inactive
same,AC50,[13],3.24 µM (active)
same,outcome,[17],inactive
same,outcome,[14],inactive
same,outcome,[18],inactive
same,outcome,[15],inactive
CC1CCC(=O)C1=O (stereo not drawn),outcome,[1],inactive
same,AC50,[2],59 µM (active)
same,outcome,[3],inactive
same,outcome,[6],inactive
same,outcome,[7],inactive
same,outcome,[8],inactive
same,outcome,[10],inactive
same,outcome,[11],inactive
same,outcome,[12],inactive
same,outcome,[13],inactive
same,outcome,[17],inactive
same,outcome,[14],inactive
same,outcome,[18],inactive
same,outcome,[15],inactive
CCCC1CCCC(=O)O1 (stereo not drawn),outcome,[1],inactive
same,AC50,[3],11 µM (active)
same,outcome,[4],inactive
same,outcome,[6],inactive
same,outcome,[7],inactive
same,outcome,[8],inactive
same,outcome,[9],inactive
same,outcome,[10],inactive
same,outcome,[11],inactive
same,outcome,[12],inactive
same,outcome,[19],inactive
same,outcome,[17],inactive
same,outcome,[14],inactive
same,outcome,[18],inactive
C=CC(=O)NC(C)(C)C,outcome,[1],inactive
same,AC50,[2],26.9 µM (active)
same,outcome,[4],inactive
same,outcome,[5],inactive
same,outcome,[6],inactive
same,outcome,[7],inactive
same,outcome,[9],inactive
same,outcome,[10],inactive
same,outcome,[11],inactive
same,outcome,[12],inactive
same,outcome,[13],inactive
same,outcome,[19],inactive
same,outcome,[17],inactive
same,outcome,[14],inactive

# — PubChem BioAssay (EPA / NIEHS)
